Assay results taken from PubChem BioAssay (NCATS).
Where “and” joins values, the source holds several entries; their conditions need not be identical. Identical values can stand only once. Inconclusive results are not listed. Calls of active or inactive are those of the source. Unless noted, calls come from the whole dose curve; as a rule, active = well fitted curve in the direction sought with a large enough effect; inconclusive = small, poorly fitted or top-dose-only effect, or another doubt; inactive = no such curve, though single readings can be large; an effect the other way counts as inactive or inconclusive.

What was measured:
[1] = Cellular Toxicity (caspase-3) HUV-EC-C (AID 656);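 note: 0% = DMSO basal and 100% = 100 µM tamoxifen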
Outline: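 HUV-EC-C endothelial cells, 1000/well, were pre-incubated 5 hr at 37°C, then exposed to compounds for 16 hr at 37°C. Caspase-Glo 3/7 luminescence was read after 20 min at room temperature. AC50 came from Hill fits, normalized to DMSO and 100 uM tamoxifen.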

[2] = Cellular Toxicity (caspase-3) SHSY5Y (AID 657)
Outline: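 SH-SY5Y human neuroblastoma cells (1500/well) were treated with compounds for 16 h at 37 °C, then Caspase-Glo 3/7 luminescence was read after 1 h at room temperature. Data normalized to DMSO and 10 uM staurosporine; AC50 from Hill fits.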

[3] = Cellular Toxicity (caspase-3) H-4-II-E (AID 663); details: Potency: caspase-3 activation;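 note: cells exposed to compound for 16 hr before readout; 0% = DMSO basal and 100% = 100 µM tamoxifen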
Outline: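 Luminescence from caspase-cleaved aminoluciferin substrate, read 20 min after reagent addition, reports caspase 3/7 activation in rat H-4-II-E cells after 16 hr compound exposure. Normalized to DMSO (basal) and 100 uM tamoxifen (100%); AC50 from Hill fits.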

[4] = Cell Viability - LYMP1-002 - Assay at 16 hr (AID 948);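 note: 0% = DMSO alone and full effect = 92 µM tetraoctylammonium bromide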
Outline: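 Human lymphoblastoid cells (LYMP1-002), 2500/well, were preincubated 5 hr at 37 C, then exposed to compounds for 16 hr at 37 C in complete medium. Cellular ATP was read by CellTiter-Glo luminescence after 30 min at room temperature; AC50 from Hill fits.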

[5] = MultiTox-Fluor Cytotoxicity Assay - LYMP1-002 - Dead Cells (AID 960); note: nearly all actives have a fitted effect of over 60% in size
Outline: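 LYMP1-002 cells 2500/well; 5 hr 37 C pre-incubation; compound 16 hr 37 C; MultiTox-Fluor reagent 60 min RT; dead-cell fluor Ex/Em 485/520. Norm. to DMSO (0%) vs 15 uM tetraoctylammonium bromide (100%); Hill AC50.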

[6] = Cell Viability - LYMP1-003 - Assay at 24 hr (AID 963);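 note: plate controls were DMSO only for no effect and tetraoctylammonium bromide positive control for full effect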
Outline: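 Cells seeded at 2500/well, 5 hr at 37 C; compounds added; 24 hr at 37 C; CellTiter-Glo added, 30 min room temperature; luminescence read. Decrease in ATP taken as cytotoxicity, AC50 from Hill modelling.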

[7] = Cell Viability - LYMP1-003 - Assay at 40 hr (AID 964); note: series mostly up to about 92 µM; % is set by controls: 0 for no effect and ±100 for the full control effect; nearly all actives have a fitted effect of over 60% in size
Outline: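 Cells were seeded at 2500 per well and incubated 5 hr at 37 C. Compounds were added across a concentration series and left 40 hr at 37 C. CellTiter-Glo was added for 30 min at room temperature before luminescence reading.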

[8] = Cell Viability - LYMP2-003 (AID 965);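 note: cells exposed to compounds for 24 h before reading; 0% = DMSO only and full effect = 92 µM tetraoctylammonium bromide; nearly all actives have a fitted effect of over 50% in size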
Outline: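 Human lymphoblastoid cells (2500/well) were pre-incubated 5 hr at 37 C, then exposed to compounds over a concentration range for 24 hr at 37 C. Intracellular ATP was read by CellTiter-Glo luminescence; AC50 came from Hill-equation fits.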

[9] = Cell Viability - LYMP2-013 (AID 970);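 note: series mostly up to about 92 µM; 0% = DMSO only and full inhibition = tetraoctylammonium bromide control; nearly all actives have a fitted effect of over 55% in size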
Outline: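 qHTS; 2500 lymphoblastoid cells/well; 5 hr 37 C settle; cpd 24 hr 37 C; CellTiter-Glo, 30 min RT; luminescence. AC50 = Hill fit.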

[10] = Cell Viability - LYMP2-017 (AID 972); note: series mostly up to about 92 µM; % is set by controls: 0 for no effect and ±100 for the full control effect; nearly all actives have a fitted effect of over 55% in size
Outline: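 2500 cells/well, 5 h 37 C; cpd 24 h 37 C in complete medium; CellTiter-Glo, 30 min RT; luminescence (ATP). AC50 via Hill fit, qHTS.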

[11] = Cell Viability - LYMP2-023 (AID 975);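 note: cellular ATP measured by luciferase luminescence as viability proxy; series mostly up to about 92 µM; plate controls were DMSO only for no effect and 92 µM tetraoctylammonium bromide control for full effect; nearly all actives have a fitted effect of over 55% in size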
Outline: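 2500 cells/well, 5 hr 37 C; cpd 24 hr 37 C; CellTiter-Glo, 30 min RT; luminescence. qHTS conc-response, Hill fit -> AC50. Pos ctrl tetraoctylammonium bromide.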

[12] = Cell Viability - LYMP2-002 (AID 977);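 note: series mostly up to about 92 µM; plate controls were DMSO only for no effect and 92 µM tetraoctylammonium bromide for full effect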
Outline: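 Luminescent ATP readout (CellTiter-Glo, 30 min room temperature) after 24 h compound exposure at 37 C of a human lymphoblastoid line, 2500 cells/well. AC50 values derived by standard Hill fitting of qHTS concentration-response data.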

[13] = Cell Viability - LYMP2-012 (AID 982);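 note: cellular ATP by luciferase luminescence where a drop means cytotoxicity; cells exposed to compound for one day before reading; 0% = DMSO only and full loss = 92 µM tetraoctylammonium bromide; nearly all actives have a fitted effect of over 55% in size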
[14] = target: Retinoic acid receptor RXR-alpha (Homo sapiens) (UniProt P19793); assay: qHTS assay for small molecule agonists of retinoid X receptor alpha signaling (AID 588544; calls by dose curve;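 note: 0% = DMSO basal wells and 100% = reference agonist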)
Chain of Retinoic acid receptor RXR-alpha (Homo sapiens) (P19793 whole entry, looked up): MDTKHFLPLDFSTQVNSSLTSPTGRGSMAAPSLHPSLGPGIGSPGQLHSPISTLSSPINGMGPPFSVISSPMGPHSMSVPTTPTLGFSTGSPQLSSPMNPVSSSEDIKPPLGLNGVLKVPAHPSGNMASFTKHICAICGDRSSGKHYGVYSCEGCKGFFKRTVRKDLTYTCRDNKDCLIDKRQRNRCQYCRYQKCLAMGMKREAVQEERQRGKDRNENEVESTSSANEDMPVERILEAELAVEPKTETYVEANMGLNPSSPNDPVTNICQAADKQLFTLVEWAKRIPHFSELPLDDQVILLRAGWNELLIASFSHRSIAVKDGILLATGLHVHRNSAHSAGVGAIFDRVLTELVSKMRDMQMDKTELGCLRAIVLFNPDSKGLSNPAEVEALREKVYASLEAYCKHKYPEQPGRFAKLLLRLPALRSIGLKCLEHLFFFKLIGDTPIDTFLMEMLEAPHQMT

[15] = qHTS assay for small molecule agonists of the antioxidant response element (ARE) signaling pathway measured by Nrf2-dependant transcriptional activity - cell viability counter screen (AID 720653; active = well fitted curve in the direction sought with a large enough effect in the repeat runs; an effect the other way counts as inactive or inconclusive; note: % is set by controls: 0 for no effect and ±100 for the full control effect); details: ARE-bla HepG2 viability, CellTiter-Glo ATP luminescence, 16 h; hits give low values
Outline: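 ARE-bla HepG2 cells (2,000/well) rested 5 hrs at 37C/5% CO2, then exposed to compounds in DMSO for 16 hrs. Viability was read in the same wells as intracellular ATP by luminescence, 30 min at room temperature after reagent addition.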

[16] = Cellular Toxicity (caspase-3) SK-N-SH (AID 661);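 note: 0% = DMSO basal and 100% = 10 µM staurosporine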
Outline: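 Human neuroblastoma SK-N-SH, 1500 cells/well, 5 hr pre-incubation, then compound 16 hr, 37 °C. Caspase-Glo 3/7 reagent, 1 hr RT, luminescence. Norm. to DMSO/10 uM staurosporine; Hill-fit AC50.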

[17] = Cell Viability - LYMP2-009 (AID 968)
[18] = target: Retinoic acid receptor RXR-alpha (Homo sapiens) (UniProt P19793); assay: qHTS assay for small molecule antagonists of retinoid X receptor alpha signaling (AID 588546; active = well fitted inhibition curve with a large enough effect in the signal ratio, with a control signal flat, not every such curve was filed as active; the % refers to the signal ratio;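 note: cells stimulated with 9-cis-retinoic acid as agonist; % is set by controls: 0 for no effect and ±100 for the full control effect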); details: HEK293T RXRa-UAS-bla, beta-lactamase ratio, antagonist mode
Outline: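 Beta-lactamase reporter inhibition, read as CCF4 fluorescence ratio (ex 405, em 460/530 nm) after 2 h at RT. HEK293T UAS-bla cells, 2500/well, were stimulated with 9-cis-RA at 500 or 100 nM final alongside test compound for 18 h at 37 C.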

[19] = qHTS assay for small molecule activators of the p53 signaling pathway (AID 651743; active = well fitted activation curve with a large enough effect in the signal ratio, not every such curve was filed as active; the % refers to the signal ratio; note: series mostly up to about 92 µM; % of control where 0% means no effect); details: HCT-116 p53RE-bla, beta-lactamase FRET ratio, 16 h; activation: hits give high values
Outline: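 Cell-based beta-lactamase reporter (p53 response elements, HCT-116 background). After a 5-hour preincubation, cells received compound for 16 hours at 37 C; substrate development ran 2 hours at room temperature.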

[20] = Cell Viability - LYMP2-011 (AID 969);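 note: 0% = DMSO only and full inhibition = 92 µM tetraoctylammonium bromide; nearly all actives have a fitted effect of over 60% in size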
Outline: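 2500 cells/well, 5 hr 37 C; compound added, 24 hr 37 C; CellTiter-Glo 30 min RT; luminescence. qHTS concentration-response, Hill-equation AC50. Tetraoctylammonium bromide positive control.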

O=C(Cc1ccccc1)OCc1ccccc1
inactive: outcome [1] | outcome [2] | Potency [3] | outcome [4] | Potency [5] | outcome [6] | Potency [7] | Potency [8] | Potency [9] | Potency [10] | Potency [11] | Potency [12] | Potency [13] | outcome [14] | max response [15] -10.2%

CC(C)(Cl)Cl
inactive: outcome [1] | outcome [2] | Potency [16] | Potency [3] | Potency [5] | outcome [6] | Potency [8] | Potency [17] | Potency [9] | Potency [10] | Potency [11] | Potency [12] | Potency [13] | outcome [14] | max response [18] 3.57% | activation [19] -1.59% | max response [15] -1.91%

CNC(=O)O/N=C/C(C)(C)S(C)=O (stereo not given)
inactive: outcome [1] | outcome [2] | Potency [16] | Potency [3] | outcome [4] | Potency [5] | Potency [7] | Potency [8] | Potency [17] | Potency [9] | Potency [10] | Potency [11] | Potency [12] | Potency [13] | outcome [14] | max response [18] 12.4% and -11.4% | activation [19] -0.482% and 5.01% | max response [15] 1.76% and 2.37%

CN(C)C(=O)Cl
inactive: outcome [2] | Potency [16] | outcome [6] | Potency [7] | Potency [8] | Potency [17] | Potency [20] | Potency [9] | Potency [10] | Potency [11] | Potency [12] | Potency [13] | outcome [14] | max response [18] 8.18% | max response [15] -21%

CCCN(CCC)c1c([N+](=O)[O-])cc(C(F)(F)F)cc1[N+](=O)[O-]
inactive: outcome [1] | outcome [2] | Potency [16] | Potency [3] | outcome [4] | Potency [5] | outcome [6] | Potency [7] | Potency [17] | Potency [20] | Potency [11] | Potency [12] | outcome [14] | max response [18] 0.285% and -10.3% | max response [15] -5.66% and -9.4%

Nc1ccccc1-c1ccccc1
inactive: outcome [1] | Potency [16] | Potency [3] | outcome [4] | Potency [5] | Potency [8] | Potency [20] | Potency [9] | Potency [10] | Potency [11] | outcome [14] | max response [18] -19.9% | activation [19] -6.93% | max response [15] -2.88%

O=[N+]([O-])c1ccccc1-c1ccccc1
inactive: outcome [1] | outcome [2] | Potency [16] | Potency [5] | outcome [6] | Potency [7] | Potency [17] | Potency [20] | Potency [9] | Potency [10] | Potency [13] | outcome [14] | max response [18] 0.902% | activation [19] -1.36%

COC(=O)c1ccccc1N
inactive: outcome [1] | outcome [2] | Potency [16] | Potency [3] | outcome [4] | outcome [6] | Potency [8] | Potency [17] | Potency [20] | Potency [9] | Potency [10] | Potency [11] | Potency [12] | Potency [13] | outcome [14] | max response [18] 17.4% | activation [19] -1.42%
